Source: PubChem BioAssay (The Scripps Research Institute Molecular Screening Center)
AHR act – activators of human aryl hydrocarbon receptor; P35869; AHR-responsive luciferase reporter cells, luminescence; activation, % at 5 µM; 320,000 tested, 2.5% active; AID 2796; in the data active = activation above about 47%;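 also: 0% = vehicle wells and 100% = reference agonist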
DAX1 inh-1 – inhibitors of human orphan nuclear receptor DAX1 (NR0B1) | P51843 | HEK293 Gal4-DAX1 luciferase reporter, luminescence | inhibition, % at 6.75 µM | 340,000 tested, 0.99% active;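 active = inhibition above the mean over all tested compounds plus 3 SD, cut at about 4.2% in these data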;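 also: 0% = DAX1-transfected cells with DMSO and 100% = empty-vector control cells with DMSO; inhibition shows as a rise in luminescence from relieved DAX1 repression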
Target sequence (P51843 207-470 limits assumed): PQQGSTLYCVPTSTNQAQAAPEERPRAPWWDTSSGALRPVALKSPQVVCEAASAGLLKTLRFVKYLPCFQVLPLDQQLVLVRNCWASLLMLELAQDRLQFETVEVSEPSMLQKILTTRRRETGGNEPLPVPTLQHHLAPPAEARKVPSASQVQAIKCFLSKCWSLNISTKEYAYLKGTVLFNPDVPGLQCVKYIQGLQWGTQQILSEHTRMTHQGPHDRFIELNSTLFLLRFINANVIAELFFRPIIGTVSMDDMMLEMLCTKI
DAX1 inh-2 – inhibitors of DAX1 repression of SF-1 activated StAR promoter; HEK293T StAR-luciferase reporter, SF-1/DAX-1 repression relief; inhibition, % at 6.8 µM; 370,000 tested, 1.1% active; AID 652010;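 active = inhibition above the mean over all tested compounds plus 3 SD, cut at about 3.6% in these data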;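 also: 0% = DAX-1 cells with DMSO and 100% = cells lacking DAX-1 with DMSO; higher inhibition means more luminescence from relief of DAX-1 repression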
ssDAF12 agonist – activators of S. stercoralis DAF-12 nuclear receptor. activation, % at 6.8 µM. HEK293 ssDAF-12/GRIP1 lit1-tk-luc reporter, luminescence; % of 3 µM dafachronic acid response. AID 652126. 370,000 tested, 1% active;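 active = activation above the mean over all tested compounds plus 3 SD, cut at about 0.9% in these data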;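 also: 0% = DMSO-only wells and 100% = 3 µM delta7-dafachronic acid wells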
hgDAF12 agonist – hgDAF-12 agonism, primary luciferase screen; HEK293 GAL4-hgDAF12 UAS-luciferase reporter, agonist luminescence; normalized to butyrate control; activation, % at 6.8 µM; 370,000 tested, 1.8% active; AID 687014;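 active = activation above a cutoff set at the mean of all screened compounds plus 3 SD, cut at about 10% in these data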;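 also: 0% = DMSO wells and 100% = sodium butyrate wells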
hcDAF-12 act – activators of H. contortus DAF-12 nuclear receptor. HEK293 hcDAF-12 lit1-tk-luc reporter, luminescence; 0% DMSO, 100% Δ7-dafachronic acid. 370,000 tested, 1.4% active. activation, % at 6.8 µM. AID 652067;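 active = activation above the mean of all tested compounds plus 3 SD, cut at about 5.5% in these data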;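 also: 100% = response to 3 µM Δ7-dafachronic acid high control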
Active calls of the source: *; . = no result given. A selection: hits, their analogues and other compounds. The true share with any hit is near 5.7%.

SMILES	AHR act	DAX1 inh-1	DAX1 inh-2	ssDAF12 agonist	hgDAF12 agonist	hcDAF-12 act
O=C(Cc1ccccc1)N/N=C/c1cc2c(cc1Cl)OCO2	27	0	-1	-1	1	-2
O=C(NCCN1CCOCC1)c1ccc(S(=O)(=O)Nc2ccccc2)cc1	1	0	0	-1	3	-1
COc1cccc(/C=N/n2c(N)nc3ccccc32)c1OC	8	1	1	-2	4	-1
CC(C)Cn1c(-c2cc(Br)ccc2F)nc2c1c(=O)[nH]c(=O)n2CC(C)C	3	0	1	-1	0	-1
CCOc1ccccc1NC(=S)N1C2CCC1CC(NC(=O)NC13CC4CC(CC(C4)C1)C3)C2 (configuration not stated)	1	0	0	-2	-3	-1
COCCNC(=O)c1cc2c(s1)-c1ccc(Cl)cc1SC2	.	5.0*	2	1	13*	1
S=C(Nc1ccccc1)Nc1nc2ccccc2n1CCOc1ccc(Cl)cc1	55*	0	1	-2	0	-2
Cn1c(SCc2ccccc2Cl)nc2c1c(=O)[nH]c(=O)n2C	3	-2	0	1.5*	2	-1
COc1ccc(S(=O)(=O)NCc2cccnc2)cc1NC(=O)c1ccccc1	-1	5.3*	0	-1	-2	1
Cc1cc(C(=O)N/N=C/c2ccc([N+](=O)[O-])s2)n[nH]1	2	-3	-1	-1	-8	-3
O=C(Nc1c(C(=O)N2CCC(N3CCCCC3)CC2)oc2ccccc12)c1c(F)cccc1F	0	0	2	-1	1	0
Cc1occc1C(=O)N/N=C/C=C/c1ccc(N(C)C)cc1	19	1	3.8*	0	12*	2
C=C(C)CNC(=O)CCc1nnc(Cc2cccc(C(F)(F)F)c2)o1	10	1	1	1.0*	10	2
CC(C)C[C@H](NC(=O)c1[nH]cnc1C(=O)Nc1ccc(CNC(=O)OC(C)(C)C)cc1)C(=O)OC(C)(C)C	0	1	-1	-1	-1	-1
Cc1ccc(C(C)C)c(OCC(=O)NNC(=O)CC2OC(=O)c3ccccc32)c1 (configuration not stated)	16	4.2*	-1	0	2	-1
Cc1c(/C(O)=C2/C(=O)C(=O)N(CCN3CCOCC3)C2c2cccs2)cnn1-c1ccccc1 (configuration not stated)	-3	3	0	-1	0	0
COc1ccc(-c2cc(C(F)(F)F)n3nc(C(=O)NCCCN4CCOCC4)cc3n2)cc1	1	.	0	-1	2	0
COc1ccccc1N(C(C)=O)C1=C(Cl)C(=O)c2ccccc2C1=O	.	-2	-3	-1	0	2
O=C(Nc1ccccc1Cl)C1CC(=O)N(c2ccccc2)C1 (configuration not stated)	-1	.	0	1.3*	3	-1
Nc1ccc2c(c1)C(=O)c1ccccc1-2	-5	6.1*	0	-1	0	-1
Cc1noc(C)c1COC(=O)C1CCN(C(=O)c2ccc(Cl)cc2)CC1	0	1	-1	-1	0	-3
Cc1ccc(-c2c(C#N)c(N)n3c(nc4ccccc43)c2C#N)cc1	49*	-2	0	-1	-2	-2
O=C1c2ccccc2NC2(CCCCC2)N1N=C1CCCCC1	8	1	1	0	12*	1
O=C(Cc1sc(Nc2ccccc2)nc1-c1ccccc1)NCc1ccccn1	10	4	3	0	11*	6.0*
CCN1CCN(Cc2nnc(-c3ccc(C)cc3)o2)CC1	1	0	1	0	-1	5
SMILES	AHR act	DAX1 inh-1	DAX1 inh-2	ssDAF12 agonist	hgDAF12 agonist	hcDAF-12 act
Cc1nn2c(-c3ccco3)nnc2c2ccccc12	30	1	1	0	2	5.9*
COc1cc2ccccc2cc1C(=O)NC(=S)Nc1cccc(C(=O)O)c1C	3	2	0	0	-3	1
CCOC(=O)N/N=C/c1ccc(F)cc1F	1	0	0	1.0*	4	1
Cc1ccc(/C=N\NC(=O)c2csnn2)cc1	49*	2	2	0	9	2
COc1ccc(C2C(C(C)=O)=C(O)C(=O)N2c2ccc(Br)cc2)cc1 (configuration not stated)	1	3	1	-1	6	0
COc1ccc(NC(=O)NCc2cccnc2)cc1OC	7	-1	1	-1	0	0
NC(=O)c1cc2ccc(O)cc2oc1=Nc1ccccc1	.	-1	4	0	12*	4
Cc1nn(-c2ccccc2)c2c1C(c1ccc(O)c(O)c1)N1C(=N2)C(Nc2ccccc2)=Nc2ccccc21 (configuration not stated)	0	4.3*	0	-1	-1	-1
COc1ccc(CCn2cnc3nc4ccc(Cl)cc4cc3c2=O)cc1OC	.	.	-1	0	-2	6
COCCCNC(=O)c1oc2ccc(S(=O)(=O)N3CCOCC3)cc2c1C	1	4.9*	0	-1	2	-1
COc1ccc(C(=O)Nc2cc(Cl)ccc2OC(=O)c2ccc(OC)cc2)cc1	22	1	.	.	.	.
CN(Cc1ccc(-n2cccn2)cc1)C(=O)c1cnn2c1NC(c1ccco1)CC2C(F)(F)F (configuration not stated)	.	0	0	-2	-1	-3
CC(=O)c1cccc(Nc2nc(-c3sc(N)nc3C)cs2)c1	49*	1	0	-1	1	-1
Cc1cc(C)c(C(=O)CN2C(=O)NC3(CCCCC3)C2=O)cc1C	3	0	1	-1	1	6.2*
CN(C)c1ccc(NC(=O)c2ccc([N+](=O)[O-])cc2Cl)cc1	2	-1	1	1	12*	1
OC[C@H]1O[C@@H](Oc2ccc3cc(Br)ccc3c2)[C@H](O)[C@@H](O)[C@H]1O	0	1	-1	-1	-2	-1
COCCCNC(=O)CCC(=O)NNc1nc2ccccc2c2nc(-c3ccccc3)nn12	62*	-2	0	-1	3	1
COC(=O)c1c(C(=O)c2ccc(Br)cc2)n(C)c2ccccc12	13	0	1	-1	2	1
CCOc1ccc(N2C(=O)c3ccccc3C2=O)cc1	-9	1	1	-1	-1	0
O=C(CCC(=O)c1cccs1)NCCc1ccc(F)cc1	19	2	3.8*	0	-3	3
CC1NC(=O)c2cc3ccccc3cc2-n2c1nc1cc(F)ccc1c2=O (configuration not stated)	.	0	0	1.8*	1	4
Cc1cc(C)n2nc(SCC(=O)N(C(C)C)C(C)C)nc2n1	3	1	0	-1	3	2
COc1cccc(NC(=O)c2ccc(S(=O)(=O)N3CCCCC3)cc2)c1	7	0	1	-1	0	-3
